Reference: PubChem BioAssay AID2676 (National Center for Advancing Translational Sciences (NCATS), 2010)
The whole screen tested about 370,000 compounds, of which about 1,100 (0.3%) were called active. Not shown: some 1% with an inconclusive outcome. The call rests on the fitted dose curve; in most records, active means well fitted activation curve with a large enough effect; inconclusive means small, poorly fitted or top-dose-only effect; inactive means flat fitted curve, though single readings scatter. What follows is part of a selection rich in actives, with near analogues and random picks from the rest. Entries that show only a call come without a potency.

target: Relaxin receptor 1 (Homo sapiens) (UniProt Q9HBX9); assay: qHTS Assay for Agonists of the Relaxin Receptor RXFP1; conditions: HEK293T-RXFP1 cAMP TR-FRET, 30 min; series mostly up to 57.5 µM; further: nearly all actives have a fitted effect of over 60% in size
From the text: NIH Chemical Genomics Center [NCGC] NIH Molecular Libraries Probe Production Centers Network [MLPCN] MLPCN Grant: R03 MH085705-01A1 Assay Submitter (PI): Alexander Agoulnik NCGC Assay Overview: The relaxin hormone is involved in the variety of biological functions in normal tissues and diseases. The role of relaxin is well-established in female reproduction and parturition, mammary gland and endometrial development, maintenance of myometrial quiescence during pregnancy. Relaxin signaling through its G protein-coupled receptor (GPCR) RXFP1 results in ECM remodeling through regulation of collagen deposition, cell invasiveness, proliferation and overall tissue homeostasis. […] Recombinant human relaxin (rhRlx) is currently being tested in clinical trials as a protective agent in congestive heart failure, in treating severe preeclampsia, and as an anti-fibrotic agent in systemic sclerosis. Upon relaxin binding RXFP1 activation leads to the activation of adenylate cyclase (AC) via Gs. cAMP will activate PKA, which phosphorylates many signaling proteins. Thus, detection of cAMP increase is an easy and reliable indication of relaxin receptor activation. To screen for agonists of the relaxin receptor, a HEK293T cell line stably transfected with RXFP1 was used. RXFP1 activation was assayed by changes in cAMP levels as detected with a time-resolved fluorescence energy transfer (TR-FRET) cAMP detection kit.
NCGC Assay Protocol Summary: This is a cell-based assay for cAMP second messenger response to screen for agonists of the RXFP1 receptor. The assay was conducted in the presence of a PDE4 inhibitor (Ro 20174). The cells were lysed and the cAMP levels were measured with a TR-FRET cAMP kit. Presence of cAMP in the cell lysate disrupts binding between the cryptate-labeled anti-cAMP and d2-labeled cAMP pair, leading to a decrease in the TR-FRET signal. Data were normalized to the controls for basal activity (buffer only) and 100% activity (29 nM porcine relaxin). The EC50 values were determined from concentration-response data modeled with the standard Hill equation 1536-well assay protocol for the HEK293 RXFP1 cAMP assay: (1) Add 3 ul HEK293 RXFP1 cell culture. 2000 cells/well in DMEM/F12, 10% FBS, 1x Pen/Strep (dispensed offline with MultiDrop Combi). (2) Incubate 16-24 hr at 37C, 5% CO2. (3) Add 1 ul 400uM Ro20174 in DPBS, 0.05% BSA, 0.005% Tween 20. (3) Add 23 nl compounds in DMSO solution. Final concentration was 0.5 - 58 uM. (4) Incubate 30 min at 37C, 5% CO2. (5) Add 1 ul cAMP-d2 in lysis buffer (HTRF cAMP HiRange kit, CisBio). (6) Add 1 ul anti-cAMP antibody-cryptate in lysis buffer (HTRF cAMP HiRange kit, CisBio). (7) Incubate 30 min at room temperature. (6) Detect the assay plate in a ViewLux plate reader (PerkinElmer) with Ex=320 nm, Em1=615 nm and Em2=665 nm. Keywords: relaxin, RXFP1, RXFP2, G-protein coupled receptor, cAMP, agonist, high throughput screening, MLSMR, MLSCN, NIH Roadmap, qHTS and NCGC
Potency means the concentration at half of the fitted maximal effect.

Chain of Relaxin receptor 1 (Homo sapiens) (Q9HBX9 whole entry, looked up): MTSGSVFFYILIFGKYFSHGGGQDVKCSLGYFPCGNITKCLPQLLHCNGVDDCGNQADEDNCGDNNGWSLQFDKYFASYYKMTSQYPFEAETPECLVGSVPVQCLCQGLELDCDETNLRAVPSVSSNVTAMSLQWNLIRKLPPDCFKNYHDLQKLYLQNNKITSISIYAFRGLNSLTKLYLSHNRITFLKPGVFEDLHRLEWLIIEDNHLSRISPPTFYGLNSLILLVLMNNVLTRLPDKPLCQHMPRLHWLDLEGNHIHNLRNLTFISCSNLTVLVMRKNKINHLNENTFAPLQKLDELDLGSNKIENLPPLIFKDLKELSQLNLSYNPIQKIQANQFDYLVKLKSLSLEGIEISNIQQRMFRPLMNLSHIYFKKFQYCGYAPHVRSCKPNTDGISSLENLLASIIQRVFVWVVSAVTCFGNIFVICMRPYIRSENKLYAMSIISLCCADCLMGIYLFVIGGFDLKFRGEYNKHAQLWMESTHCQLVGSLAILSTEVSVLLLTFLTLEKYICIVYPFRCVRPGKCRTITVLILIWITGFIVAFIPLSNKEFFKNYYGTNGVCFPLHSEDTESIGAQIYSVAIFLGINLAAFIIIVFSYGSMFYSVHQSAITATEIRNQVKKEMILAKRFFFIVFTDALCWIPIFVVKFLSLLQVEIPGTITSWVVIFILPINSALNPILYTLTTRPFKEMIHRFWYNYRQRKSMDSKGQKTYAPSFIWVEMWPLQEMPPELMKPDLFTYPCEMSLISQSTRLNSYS

Row | Structure (SMILES) | Potency
1 | O=C(NCCc1ccccc1)c1cnc2sc(N3CCCC3)nn2c1=O | inactive
2 | CC1=C(C(=O)N2CCN(c3cccc(C(F)(F)F)c3)CC2)C2(CCCCC2)OC1=O | inactive
3 | CCOc1ccccc1CNC(=O)Nc1cn(CC(C)C)c(=O)c2ccccc12 | inactive
4 | COc1ccc(-c2nc3c(c(SCC(=O)Nc4ccc(C(=O)O)cc4)n2)Cc2ccccc2O3)cc1 | inactive
5 | COc1cccc(CNC(=O)Cn2c(=O)c3cccn3c3ccc(F)cc32)c1OC | inactive
6 | COc1cc(Cl)c(NC(=O)C(NS(=O)(=O)c2cccs2)C(C)C)c(OC)c1 (stereo not given) | inactive
7 | CCCSc1ncc(Cl)c(C(=O)Nc2sc3c(c2C(=O)NCCOC)CCCC3)n1 | inactive
8 | CC(C)(C)c1ccc(C(=O)NCC(c2ccco2)S(=O)(=O)c2ccc(F)cc2)cc1 (stereo not given) | inactive
9 | Cc1cc(C)c(/C=C/c2onc(C)c2S(=O)(=O)N2CCC(C(=O)Nc3ccc(Cl)cc3C)CC2)c(C)c1 | inactive
10 | O=C(CSCc1cnn(-c2ccccc2)c1-n1cccc1)NCc1ccc(Cl)cc1 | inactive
11 | COc1ccccc1-c1nnc(SCC(N)=O)o1 | inactive
12 | Cc1cnc(NC(=O)Cn2cnc3c2c(=O)n(C)c(=O)n3C)s1 | inactive
13 | CN(Cc1ccccc1)C(=O)c1cn(C)c2ccc(S(=O)(=O)N3CCCCC3)cc2c1=O | inactive
14 | COc1ccc(Cc2nc3ccc(C(=O)NCc4ccc(OC)cc4OC)cc3o2)cc1 | inactive
15 | COC(=O)c1ccc(NC(=O)CCc2c(C)nc3c(c(C)nn3-c3ccc(C)cc3)c2C)cc1 | inactive
16 | Cc1ccccc1CNC(=O)Cn1c(C)c2cnn(-c3ccccc3)c(=O)c2c1C | inactive
17 | CCOc1ccccc1C(=O)NCC(c1ccc(N(C)C)cc1)N1CCCC1 (stereo not given) | inactive
18 | CCC(Sc1nc2n[nH]c(C)c2c(=N)n1-c1ccccc1Cl)C(=O)N(CC)CC (stereo not given) | inactive
19 | CCCNc1ncnc2c1c(-c1ccccc1)cn2-c1ccc(OCC)cc1 | inactive
20 | CCc1cnc2c(c1SCC(=O)N1CCC(C)CC1)c(=O)n(C)c(=O)n2C | inactive
21 | COc1ccc(C)cc1N(C)C(=O)c1c(C)oc2ncnc(N3CCOCC3)c12 | inactive
22 | O=C(NCCCc1ccccc1)c1ccc2c(c1)sc1nc(-c3ccc(F)cc3)cn12 | inactive
23 | CCOC(=O)N1CCc2c(sc(NCc3cccc(F)c3)c2C(=O)Nc2ccccc2OCC)C1 | inactive
24 | COc1ccc(N2CCN(C3=NS(=O)(=O)C(c4cccc(Br)c4)=C3C)CC2)cc1 | inactive

Row | Structure (SMILES) | Potency
25 | Cc1c(-c2nsc(NC(=O)c3cccc(Cl)c3)n2)nnn1-c1ccccc1C(F)(F)F | inactive
26 | CCOC(=O)c1c(NC(=O)COc2cc(C)ccc2C(C)C)sc(C)c1C | inactive
27 | Cc1ccc(CNC(=O)CCc2c(C)nn(-c3ccc(N4CCCC4)nn3)c2C)cc1 | inactive
28 | COc1ccc2oc(-c3ccc(C)c(NC(=O)c4sc5ccccc5c4Cl)c3)nc2c1 | inactive
29 | Cn1c(=O)c2c(ncn2CC(=O)N/N=C/c2cn[nH]c2-c2ccc(F)cc2)n(C)c1=O | 14.1 µM (active)
30 | CCCNC(=O)c1ccc2c(c1)ncn2-c1ccc(C)cc1C | inactive
31 | Cc1ccc2oc3c(c(=O)c2c1)C(c1ccc(O)cc1)N(Cc1ccc2c(c1)OCO2)C3=O (stereo not given) | inactive
32 | Cc1ccc(Cl)cc1N(C)C(=O)C1CCCN(c2ncnc3onc(-c4ccc(F)cc4)c23)C1 (stereo not given) | inactive
33 | COc1ccc(S(=O)(=O)Nc2cc3c(C(=O)OC(C)C)c(C)oc3c3ccccc23)cc1 | inactive
34 | Cc1cc(C)c(NC(=O)CN2C(=O)c3cccnc3Oc3ccc(Cl)cc32)c(C)c1 | inactive
35 | O=C(c1cccc(Br)c1)N1CCN(Cc2cc(=O)n3nc(-c4ccccc4)sc3n2)CC1 | inactive
36 | Cc1cccc(NC(c2cccc(F)c2)c2ccc3ccc(C)nc3c2O)n1 (stereo not given) | inactive
37 | COc1ccc(S(=O)(=O)NCc2cccn2Cc2cccc(C)c2)cc1Cl | inactive
38 | COc1ccc(S(=O)(=O)N2CCOCC2)cc1NC(=O)Cc1c(F)cccc1Cl | inactive
39 | Cc1ccc2nc3c(cc(C(=O)NC4CCCCC4)c(=N)n3C(C)C)c(=O)n2c1 | inactive
40 | CCCCN1C(=O)c2[nH]nc(-c3ccccc3O)c2C1c1cccc(OCc2ccccc2)c1 (stereo not given) | inactive
41 | Cc1cc(C)cc(NC(=O)Cn2nc(N3CCN(c4ccccc4)CC3)ccc2=O)c1 | inactive
42 | C=Cc1ccc(Cn2c(C(=O)O)c(CNC3CCCC3)c3ccc(C)cc32)cc1 | inactive
43 | O=C(NC1CC(=O)N(c2ccc(F)cc2)C1)c1ccc(S(=O)(=O)N2CCCC2)cc1 (stereo not given) | inactive
44 | O=C(COc1ccccc1Cl)Nc1ccc2nc(SCC(=O)N3CCCC3)sc2c1 | inactive
45 | COc1cccc(C2C(C(=O)Nc3ccc(C)cc3C)=C(C)Nc3c(C(=O)Nc4ccccc4)cnn32)c1 (stereo not given) | inactive
46 | COc1ccc(-n2c(SCC(N)=O)nc3c(oc4ccccc43)c2=O)cc1 | inactive
47 | Cc1ccc(NC(=O)NC(C)c2c(-n3cccc3)sc(C)c2C)c(C)c1 (stereo not given) | inactive
48 | COc1ccc(N2CCN(C(=O)CSCc3nc(-c4ccccc4Cl)oc3C)CC2)cc1 | inactive

Row | Structure (SMILES) | Potency
49 | CCN(C(=O)c1sc2cc(OC)ccc2c1Cl)c1ccccc1 | inactive
50 | Cc1ccc(-c2nn(CCC(=O)Nc3ccc(OC(F)(F)F)cc3)c(=O)c3ccccc23)cc1 | inactive
51 | CCOc1ccc(C(=O)Nc2ccc3nc4c(c(Nc5ccccc5OC)c3c2)CCCC4)cc1 | inactive
52 | COc1ccc2c(c1)CCc1c(C(=O)Nc3cc(C)ccc3O)noc1-2 | inactive
53 | O=C(CSc1nccn1Cc1ccc(F)cc1)NCc1ccccc1 | inactive
54 | Brc1ccc2c(c1)NC(c1cccnc1)=NC(c1ccccc1)=N2 | inactive
55 | Cc1ccccc1NC(=O)c1cc2c([nH]c1=O)CC(C)(C)CC2=O | inactive
56 | O=C(c1ccc(C(F)(F)F)cc1)N1CCC(c2nc(-c3ccc(S(=O)(=O)N4CCCC4)cc3)no2)CC1 | inactive
57 | COc1ccc(S(=O)(=O)N2CCOCC2)cc1NC(=O)CSc1cc(C)ccc1C | inactive
58 | O=C(CCn1c(=O)c2sccc2n(Cc2ccc(F)cc2)c1=O)NCc1ccc2c(c1)OCO2 | inactive
59 | Cc1ccc2oc(=O)c3cnn(CC(=O)NCc4ccccc4Cl)c3c2c1 | inactive
60 | CN(CC(=O)Nc1ccc(F)c(F)c1F)C(=O)Cn1cnc2c1c(=O)n(C)c(=O)n2C | inactive
61 | COc1ccc(-c2nc(SCC(=O)N3CCCCC3C)n[nH]2)cc1 (stereo not given) | inactive
62 | Cc1ccc(-n2ncc3c(N4CCC(C(N)=O)CC4)ncnc32)cc1 | inactive
63 | CCOc1cccc(CC(=O)N2CCc3c([nH]c4ccccc34)C2c2ccc(OC)cc2)c1OCC (stereo not given) | inactive
64 | CCOc1ccc(C(=O)/C=C/c2cn(CC(O)CN3CCCCCC3)c3ccccc23)cc1 (stereo not given) | inactive
65 | COc1cccc(OCCn2c(-c3ccc(Br)cc3)nc3ccccc3c2=O)c1 | inactive
66 | Cc1ccc(-c2cnc(NCc3ccc(C(C)C)cc3)n2C)cc1 | inactive
67 | CCOc1ccccc1NC(=O)Cn1c(=O)n(Cc2ccccc2)c(=O)c2c(C)c(C(=O)N(C)C)sc21 | inactive
68 | CC(C)(C)c1ccc(OCC(=O)N2CCC(c3nc4ccccc4s3)CC2)cc1 | inactive
69 | CCCCN1CC(c2nc3ccccc3n2CCCCOc2ccc(C)cc2C)CC1=O (stereo not given) | inactive
70 | O=C(Cn1c(=O)n(-c2ccc(F)cc2)c(=O)c2sccc21)Nc1cccc(C(F)(F)F)c1 | inactive
71 | CCOc1ccc2oc(=O)cc(CN3CCN(C(=O)c4ccc(F)cc4)CC3)c2c1 | inactive
72 | Cc1ccc(-n2cnc3cc(C(=O)NCCC4=CCCCC4)ccc32)cc1Cl | inactive

Row | Structure (SMILES) | Potency
73 | COC(=O)c1ccccc1NC(=O)c1ccc(COc2ccccc2Cl)o1 | inactive
74 | CCc1ccc(CN(Cc2ccco2)C(=O)COc2ccc(Cl)c(C)c2)cc1 | inactive
75 | O=C(c1ccc2c(c1)N(Cc1ccccc1)C(=O)c1ccccc1S2(=O)=O)N1CCC(Cc2ccccc2)CC1 | inactive
76 | CCCCOc1ccc(CNC(=O)c2ccc3c(c2)N(C)C(=O)C2CCCCN32)cc1 (stereo not given) | inactive
77 | CCCCOc1ccc(CN2C(=O)C(=O)c3cc(Br)cc(C)c32)cc1OC | inactive
78 | COC(=O)c1ccccc1NC(=O)C(Cc1ccccc1)N1Cc2ccccc2C1=O (stereo not given) | inactive
79 | Cc1nn(Cc2ccc(F)cc2)c(C)c1NC(=O)c1cc(CC(C)C)on1 | inactive
80 | COc1ccc(/C=C/c2nc(C#N)c(NCc3ccc(F)cc3)o2)cc1OC | inactive
81 | COc1ccc(Cn2ccnc2SCC(=O)NCc2ccco2)cc1 | inactive
82 | Cc1cccc(Nc2cc(C)nc(-n3nc(C)cc3C)n2)c1 | inactive
83 | O=C(Nc1ccc(Br)cc1)c1cc2nc(-c3ccccc3)cc(-c3ccccc3)n2n1 | inactive
84 | COc1cccc(-c2nnc3n(CCc4ccccc4)c(=O)c4ccccc4n23)c1O | inactive
85 | CCOc1ccc(CCNC(=O)CN(c2ccc(C)cc2)S(=O)(=O)N(C)C)cc1OCC | inactive
86 | O=C(CCS(=O)(=O)c1ccc2c(c1)NC(=O)CO2)Nc1cccc(C(F)(F)F)c1 | inactive
87 | COc1cccc(C(=O)N(Cc2cccc(Cl)c2)Cc2ccco2)c1 | inactive
88 | O=C(Nc1ccc(Br)cc1)c1ccc(Br)c(S(=O)(=O)NCc2ccccc2)c1 | inactive
89 | Cc1ccc(NC(=O)CSc2nnc3[nH]c(=O)cc(C)n23)cc1Cl | inactive
90 | COc1ccc(S(=O)(=O)N2CCOCC2)cc1NC(=O)CSc1ncnc2ccccc12 | 15.8 µM (active)
91 | Cc1cccc(CSc2nc3ccncc3n2CC(=O)N(C)C2CCCCC2)c1 | inactive
92 | COc1cccc(-n2c(=O)c3c(C)c(C(=O)N(C)C)sc3n(Cc3cccc(C)c3)c2=O)c1 | inactive
93 | CC1=C(c2ccc(F)cc2)S(=O)(=O)N=C1N1CCC(C(=O)NCCc2ccccc2C)CC1 | inactive
94 | CC(C)(C)OC(=O)N1CCC(c2c(C(=O)N3CCN(c4cccc(Cl)c4)CC3)cnn2-c2cccc(Cl)c2)CC1 | inactive
95 | CCc1cc2c(cc3c(=O)n(CC(=O)NCc4cccc(Cl)c4)nc(CC)n32)s1 | inactive
